Several values for one entry are separate records, joined by “and”; a condition that tells them apart may be missing. Equal values may be shown once. Results filed as inconclusive are left out. Where a structure was tested more than once in an assay, its records may differ in their call. Activity calls are given as the source filed them. Calls follow the shape of the dose curve; as a rule, active = well fitted curve in the direction sought with a large enough effect; inconclusive = small, poorly fitted or top-dose-only effect, or another doubt; inactive = no such curve, though single readings can be large; an effect the other way counts as inactive or inconclusive.

This is an account of results in PubChem BioAssay (NCATS).

For assay [1], the target named is Glutathione peroxidase 1 (Homo sapiens) (UniProt P07203). Put plainly: Primary qHTS Assay for Inhibitors of Recombinant Selenoprotein Glutathione Peroxidase 1 (GPX1) (AID 1845191). Also: nearly all actives have a fitted effect of over 65% in size. Also: potency is read from the fitted curve at half-maximal effect. As to activity, negative = inhibition: % is scaled to controls: 0 for no effect and ±100 for the full control effect. Put shortly:
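10 nM GPX1 + cpd, 30 min RT; start w/ 1 mM GSH, 0.5 mM cumene hydroperoxide, 0.5 mM NADPH, 100 nM GR, 0.01% BSA; buffer 50 mM Tris-HCl pH 7.5, 2 mM EDTA, 150 mM NaCl; Fl 340/450, 0 & 15 min.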

Assay [2] concerns the target Phospholipid hydroperoxide glutathione peroxidase GPX4 (Homo sapiens) (UniProt P36969). As to the kind of experiment: Primary qHTS Assay for Inhibitors of Recombinant Selenoprotein Glutathione Peroxidase 4 (GPX4) (AID 1845192). Also: nearly all actives have a fitted effect of over 65% in size. Also: potency is read from the fitted curve at half-maximal effect. As to activity change, negative = inhibition: series mostly up to about 50 µM; % is scaled to controls: 0 for no effect and ±100 for the full control effect. An outline of the steps:
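NADPH consumption, followed by fluorescence at 340/450 nm between 0 and 15 min, reports GPX4 activity via coupled glutathione reductase (100 nM). Enzyme 200 nM was pre-exposed to compound 30 min; 0.5 mM cumene hydroperoxide and 1 mM GSH served as substrates.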

Assay [3] deals with Luciferin 4-monooxygenase (Photinus pyralis) (UniProt P08659). Put plainly: Primary firefly luciferase (FLuc) qHTS assay for identification of artifact compounds. (AID 1845220). Also: nearly all actives have a fitted effect of over 60% in size.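 As to activity change, negative = inhibition: series mostly up to about 54 µM; plate controls were DMSO vehicle for no effect and no enzyme for full effect.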 An outline of the steps:
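Compounds sat 15 min at room temperature with 10 uM luciferin and 10 uM ATP (pH 7.6 Tris acetate). Firefly luciferase (10 nM final) was then added, and luminescence was read 5 min later. Data normalized to no-enzyme and DMSO controls were Hill-fitted.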

Assay [4] in a line: Primary fluorescence-based thiol-reactive (MSTI) qHTS assay for identification of artifact compounds. (AID 1845221). Also: nearly all actives have a fitted effect of over 65% in size. Also: potency is read from the fitted curve at half-maximal effect.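 As to activity change, negative = thiol reactive: series mostly up to about 54 µM; thiol-reactive compounds lower the probe fluorescence signal.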 Put shortly:
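Compounds were incubated 1 h at room temperature in the dark with the MSTI probe (4 uM) in PBS pH 7.4, 2% DMSO. Signals were normalized between Acetyl-MSTI and MSTI.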

The nature of assay [5]: Primary redox qHTS assay for identification of artifact compounds. (AID 1845223).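 Also: 0% = DMSO and 100% = reference compound.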 Put shortly:
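Amplex Red (25 uM) and HRP (250 mU/mL) in HBSS, with compounds for 15 min, then 250 uM DTT for 30 min, room temperature, dark. Fluorescence 525/598 nm read; normalized to DMSO and 10 uM DA3003; Hill fit.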

The nature of assay [6]: Quantitative High-Throughput drug screen in 47 multiple myeloma cell lines against the NCATS MIPE library collection: FR4_PLB cell viability assay (AID 1918924; also: nearly all actives have a fitted effect of over 35% in size; also: potency is read from the fitted curve at half-maximal effect). Put shortly: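 Primary qHTS used for cherry-picking: cells at 500/well, library compounds for 48 h (37C, 5% CO2), luminescent ATP assay.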
The test system of assay [7] is Nanoluciferase (engineered Oplophorus gracilirostris luciferase). As to the kind of experiment: Primary Nanoluciferase (NLuc) qHTS assay for identification of artifact compounds. (AID 1845222). Also: potency is read from the fitted curve at half-maximal effect.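 As to activity, negative = inhibition: series mostly up to about 54 µM; 0% = DMSO and -100% = no enzyme.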 An outline of the steps:
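Luminescence from secreted NLuc (filtered, 1:55-diluted S16 cell medium) read 5 min after Nano-Glo substrate; compounds preincubated 15 min, RT. Hill fits of inhibition normalized to DMSO and no-enzyme.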

Chain of Glutathione peroxidase 1 (Homo sapiens) (P07203 whole entry, looked up): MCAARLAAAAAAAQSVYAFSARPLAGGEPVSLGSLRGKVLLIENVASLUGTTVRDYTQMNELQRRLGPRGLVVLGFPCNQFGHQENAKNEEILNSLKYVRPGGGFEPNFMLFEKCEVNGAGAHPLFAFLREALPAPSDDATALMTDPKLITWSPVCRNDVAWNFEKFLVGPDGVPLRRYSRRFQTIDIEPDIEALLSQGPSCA
Chain of Phospholipid hydroperoxide glutathione peroxidase GPX4 (Homo sapiens) (P36969 whole entry, looked up): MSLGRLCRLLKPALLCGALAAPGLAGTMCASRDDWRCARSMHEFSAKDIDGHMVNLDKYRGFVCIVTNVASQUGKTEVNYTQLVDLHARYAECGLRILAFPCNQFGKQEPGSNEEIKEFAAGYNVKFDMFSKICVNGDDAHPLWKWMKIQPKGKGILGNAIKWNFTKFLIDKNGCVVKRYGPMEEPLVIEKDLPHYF

Take `COc1cc(C)c(Sc2cnc(NC(=O)c3ccc(CNC(C)C(C)C)cc3)s2)cc1C(=O)N1CCN(C(C)=O)CC1` (centres undefined): the Potency result in assay [1], in assay [2], in assay [3], in assay [4] and in assay [5] was “inactive” in each case. The Potency in assay [6] was 14.8 µM (active).
For the compound `NC(=O)c1c(OCc2c(F)cc(Br)cc2F)nsc1NC(=O)NCCCCN1CCCC1`, the Potency entry in assay [1], in assay [2], in assay [4], in assay [7] and in assay [5] was “inactive” each time.
As to `CC1(C)CCC(c2ccc(Cl)cc2)=C(CN2CCN(c3ccc(C(=O)NS(=O)(=O)c4ccc(N[C@H](CCN5CCOCC5)CSc5ccccc5)c(S(=O)(=O)C(F)(F)F)c4)cc3)CC2)C1`, the Potency result in assay [1], in assay [3], in assay [4] and in assay [5] was “inactive” in each case. Moreover, the Potency in assay [2] is 10.1 µM (active).
`CNC(=O)c1ccc(N2C(=S)N(c3cnc(C#N)c(C(F)(F)F)c3)C(=O)C23CCC3)cc1F`: the Potency result in assay [1], in assay [2], in assay [4], in assay [7] and in assay [5] was “inactive” in each case. Also, the Potency in assay [6] was 14.8 µM (active).
Regarding `O=C(Nc1cn[nH]c1-c1nc2ccc(CN3CCOCC3)cc2[nH]1)NC1CC1`, the Potency entry in assay [1], in assay [2], in assay [3], in assay [4] and in assay [5] was “inactive” throughout. Moreover, the Potency in assay [6] was 2.35 µM (active).
Turning to `CN(C)c1nc(Cc2ccc(NC(=O)c3ccc4ccccc4c3)cc2)nc(Cl)c1CC(=O)O`, the Potency result in assay [1], in assay [2], in assay [4], in assay [7], in assay [5] and in assay [6] was “inactive” each time.
Take `CCCCOc1c(C(=O)c2c(F)cc(C)cc2F)cnc2n[nH]cc12`: the Potency entry in assay [1], in assay [2], in assay [3], in assay [4] and in assay [5] was “inactive” each time. Also, the Potency in assay [6] was 4.18 µM (active).
As to `Cc1[nH]nc2ccc(-c3cncc(OC[C@@H](N)Cc4ccccc4)c3)cc12`, the Potency entry in assay [1], in assay [2], in assay [4], in assay [7] and in assay [5] was “inactive” throughout. The Potency in assay [6] was 4.18 µM (active).
Turning to `CCc1cc2c(cc1N1CCC(N3CCOCC3)CC1)C(C)(C)c1[nH]c3cc(C#N)ccc3c1C2=O`, the Potency entry in assay [1], in assay [2], in assay [4], in assay [7] and in assay [5] was “inactive” in each case.
For the compound `CCOC(=O)C1=C(C)NC2=C(C(=O)CC(C)(C)C2)C1c1ccc(-c2ccccc2)cc1` (centres undefined), the Potency result in assay [1], in assay [2], in assay [3], in assay [4] and in assay [5] was “inactive” in each case. Moreover, the Potency in assay [6] was 20.9 µM (active).
For the compound `CC(C)(C)c1cc(NC(=O)Nc2ccc(-c3cn4c(n3)sc3cc(OCCN5CCOCC5)ccc34)cc2)no1`, the Potency result in assay [1], in assay [2], in assay [3] and in assay [5] was “inactive” in each case.
Regarding `Cc1ccc(C(=O)Nc2ccc(CN3CCN(C)CC3)c(C(F)(F)F)c2)cc1C#Cc1cnc2cccnn12`, the Potency entry in assay [1], in assay [2], in assay [4], in assay [7] and in assay [5] was “inactive” each time.
Consider `O=C(Nc1ncc(-c2cc(C(F)F)nn2-c2c(Cl)cccc2Cl)s1)C1CC1`, for which the Potency entry in assay [1], in assay [2], in assay [4], in assay [7] and in assay [5] was “inactive” in each case.
With `COc1ccc(F)c(F)c1C(=O)c1cnc(NC2CCN(S(C)(=O)=O)CC2)nc1N`, the Potency entry in assay [1], in assay [2], in assay [3], in assay [4] and in assay [5] was “inactive” in each case. In addition, the Potency in assay [6] is 2.35 µM (active).
Consider `O=C(Nc1cc(C(F)(F)F)cc(C(F)(F)F)c1)c1cc(Cl)ccc1O`, for which the Potency entry in assay [1], in assay [2], in assay [3], in assay [7] and in assay [5] was “inactive” each time.
On to `CNC(=O)c1cc(Oc2ccc(NC(=O)Nc3cc(C(C)(C)C)nn3-c3ccc4ncccc4c3)c(F)c2)ccn1`, for which the Potency result in assay [1], in assay [2], in assay [4] and in assay [7] was “inactive” each time.
Turning to `CCCCCN(CCC12CC3CC(CC(C3)C1)C2)C(=O)NCCCc1ccncc1`, the Potency result in assay [1], in assay [2], in assay [3], in assay [7] and in assay [5] was “inactive” each time.
Consider `Cc1cn2cc(C(=O)N(C)CCO)cc(N[C@@H]3CCOc4cccc(C)c43)c2n1`, for which the Potency result in assay [1], in assay [2], in assay [3], in assay [7] and in assay [5] was “inactive” throughout.
As for `COc1cc2c(Nc3ccc(NC(=O)c4ccccc4)cc3)ncnc2cc1OCCCN1CCOCC1`, the Potency result in assay [1], in assay [2], in assay [3], in assay [4] and in assay [5] was “inactive” each time.
Turning to `Cc1cc(CN2CCN(c3c(Br)cnc4nc(-c5ccc(N6CCN(C)CC6)cc5)[nH]c34)CC2)no1`, the Potency in assay [1] is 11.4 µM (active) and 12.9 µM (active); in assay [2], “inactive and 14.3 µM (active)”; in assay [6], 18.7 µM (active). Also, the Potency result in assay [3], in assay [7] and in assay [5] was “inactive” in each case.
For `CNC(=O)c1nn(C)c2c1C(C)(C)Cc1cnc(Nc3ccc(N4CCN(C)CC4)cc3)nc1-2`, the Potency entry in assay [1], in assay [2], in assay [3] and in assay [7] was “inactive” each time. Further, the Potency in assay [6] was 1.66 µM (active).
`CC(C)c1cnn2c(NCc3ccccc3)cc(N[C@@H](CO)[C@H](O)CO)nc12`: the Potency result in assay [1], in assay [2], in assay [3], in assay [7] and in assay [5] was “inactive” throughout. Further, the Potency in assay [6] is 0.264 µM (active).
In the case of `Cc1cnc(-c2cnc(NCCNc3ccc(C#N)cn3)nc2-c2ccc(Cl)cc2Cl)[nH]1`, the Potency result in assay [1], in assay [2] and in assay [4] was “inactive” each time. Moreover, the Potency in assay [7] was 3.38 µM (active).
With `CCc1c2c(nc3ccc(O)cc13)-c1cc3c(c(=O)n1C2)COC(=O)[C@]3(O)CC`, the Potency entry in assay [1], in assay [2], in assay [3] and in assay [5] was “inactive” throughout. Also, the Potency in assay [6] was 0.59 µM (active).
Turning to `COc1cc(Nc2ncc(F)c(Nc3ccc4c(n3)N(COP(=O)(O)O)C(=O)C(C)(C)O4)n2)cc(OC)c1OC`, the Potency result in assay [1], in assay [2], in assay [3], in assay [5] and in assay [6] was “inactive” in each case.
Turning to `CC1(O)CC(c2nc(-c3ccc4ccc(-c5ccccc5)nc4c3)c3c(N)nccn23)C1` (centres undefined), the Potency entry in assay [1], in assay [2], in assay [3], in assay [7] and in assay [5] was “inactive” throughout. In addition, in assay [6], the Potency was 7.43 µM (active).
`CS(=O)(=O)N1CCN(Cc2cc3nc(-c4cccc5[nH]ncc45)nc(N4CCOCC4)c3s2)CC1`: the Potency result in assay [1], in assay [2], in assay [3], in assay [4] and in assay [5] was “inactive” throughout.
Consider `c1nc2nc(Nc3ccc(N4CCOCC4)cc3)nc(NC3CCCCC3)c2[nH]1`, for which the Potency entry in assay [1], in assay [2], in assay [3] and in assay [5] was “inactive” in each case. The Potency in assay [4] was 0.922 µM (active); in assay [6], 26.4 µM (active).
As for `CC(=O)c1c(C)c2cnc(Nc3ccc(N4CCNCC4)cn3)nc2n(C2CCCC2)c1=O`, the Potency entry in assay [1] and in assay [2] was “inactive” each time. The activity change, negative = thiol reactive in assay [4] was 7.61% [at 6.41 µM] (inactive). Further, in assay [7], the activity, negative = inhibition was 0% [at 6.45 µM] (inactive). Besides, the redox activity (% of DA3003) in assay [5] was -5.59% [at 6.41 µM] (inactive).
As for `C=CC(=O)Nc1cccc(Oc2nc(Nc3ccc(N4CCN(C)CC4)cc3OC)ncc2Cl)c1`, the Potency result in assay [1], in assay [2], in assay [3] and in assay [5] was “inactive” in each case. Besides, the Potency in assay [4] was 2.67 µM (active).
Take `O=C(CCCCCCC(=O)Nc1ccc([C@H]2O[C@@H](CSc3nc(-c4ccccc4)c(-c4ccccc4)o3)C[C@@H](c3ccc(CO)cc3)O2)cc1)NO`: the Potency result in assay [1], in assay [4], in assay [7] and in assay [5] was “inactive” throughout. The activity change, negative = inhibition in assay [2] is -22.8% [at 9.73 µM] (inactive).
On to `Cc1cc(C(=O)N2CCN(c3cccc(Cl)c3)CC2)n(-c2ccccc2)n1`, for which the Potency result in assay [1], in assay [2], in assay [3], in assay [4] and in assay [5] was “inactive” in each case. In addition, the Potency in assay [6] is 0.148 µM (active).
`CC[C@@]1(O)C(=O)OCc2c1cc1n(c2=O)Cc2cc3cc(O)ccc3nc2-1`: the Potency entry in assay [1], in assay [2], in assay [3], in assay [7] and in assay [5] was “inactive” throughout. For the same compound, the Potency in assay [6] is 1.18 µM (active).
Take `Cc1cnc(Nc2ccc(F)cc2Cl)nc1-c1c[nH]c(C(=O)N[C@H](CO)c2cccc(Cl)c2)c1`: the Potency result in assay [1], in assay [2], in assay [3], in assay [4] and in assay [5] was “inactive” throughout.
For `CC[C@@H]1C(=O)N(C)c2cnc(Nc3ccc(C(=O)NC4CCC(N5CCN(CC6CC6)CC5)CC4)cc3OC)nc2N1C(C)C` (some centres undefined), the Potency result in assay [1], in assay [2], in assay [3], in assay [4] and in assay [5] was “inactive” throughout. Besides, the Potency in assay [6] is 0.059 µM (active).
With `COc1ccc(-c2cc3c(C)nc(N)nc3n(C3CCC(OCCO)CC3)c2=O)cn1` (centres undefined), the Potency entry in assay [3] is “inactive”.
Same read-out and setting: as for `COC(=O)Nc1ccc(-c2nc(N3CCOCC3)c3cnn(C4CCN(Cc5cccnc5)CC4)c3n2)cc1`, the entry is “inactive”.
